According to PubChem BioAssay (NCATS):
Inconclusive results are not listed. Where a call stands in place of a potency, no number is given. Active and inactive are the calls of the source. Calls come from the whole dose curve; as a rule, active = well fitted inhibition curve with a large enough effect; inconclusive = small, poorly fitted or top-dose-only effect; inactive = flat fitted curve, though single readings scatter.

Molecular target: Glutathione peroxidase 1 (Homo sapiens) (UniProt P07203)
Sequence (P07203 whole entry, looked up): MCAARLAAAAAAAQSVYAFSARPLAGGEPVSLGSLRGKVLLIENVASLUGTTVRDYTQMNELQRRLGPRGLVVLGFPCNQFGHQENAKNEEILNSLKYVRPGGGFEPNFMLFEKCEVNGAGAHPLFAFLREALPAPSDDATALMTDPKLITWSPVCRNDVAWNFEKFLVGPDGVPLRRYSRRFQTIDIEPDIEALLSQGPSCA
Assay: Primary qHTS Assay for Inhibitors of Recombinant Selenoprotein Glutathione Peroxidase 1 (GPX1) (AID 1845191); note: nearly all actives have a fitted effect of over 65% in size
Settings: recombinant GPX1, GR-coupled NADPH fluorescence, 15 min; series mostly up to 48.8 µM
How it was run: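 GR-coupled assay: compounds preincubated 30 min at room temperature with GPX1, then reaction started with CHP; final 10 nM GPX1, 1 mM GSH, 0.5 mM CHP, 0.5 mM NADPH, 100 nM GR, 0.01% BSA, pH 7.5 Tris buffer. NADPH fluorescence (340/450 nm) read at 0 and 15 min.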
Potency is the fitted concentration of half-maximal effect.

Compound	Potency	outcome
CCNC(=O)CCC/C=C\C[C@@H]1[C@@H](/C=C/[C@@H](O)CCc2ccccc2)[C@H](O)C[C@@H]1O	inactive	–
NS(=O)(=O)c1ccc(-n2nc(C(F)(F)F)cc2-c2ccc(F)cc2)cc1	inactive	–
CCCCCCCCn1cc(CC(N)=O)c2cc(-c3cccc(C)c3)ccc21	inactive	–
O[C@@H]1[C@@H](O)[C@@H](O)OC[C@@H]1O	inactive	–
OC[C@H]1O[C@@H](OC[C@H]2O[C@@H](O[C@@H]3[C@@H](O)[C@H](O)O[C@H](CO)[C@H]3O)[C@H](O)[C@@H](O[C@@H]3O[C@H](CO)[C@@H](O)[C@H](O)[C@H]3O)[C@@H]2O)[C@H](O)[C@@H](O)[C@@H]1O	inactive	–
CCCCC[C@H](O)/C=C/[C@@H]1[C@@H](C/C=C/CCCC(=O)O)[C@@H](O)C[C@H]1O	inactive	–
C[C@](C#N)(COc1cc(C#N)ccc1C(F)(F)F)NC(=O)c1ccc(SC(F)(F)F)cc1	inactive	–
CC(C)=C/C(C)=N\Nc1nncc2ccccc12	inactive	–
C=C1/C(=C/C=C2\CCC[C@]3(C)[C@@H]([C@H](C)CCCC(O)(C(F)(F)F)C(F)(F)F)CC[C@@H]23)C[C@@H](O)C[C@@H]1O	inactive	–
NC(N)=NCCC[C@@H](N)C(=O)N[C@@H](CCCN=C(N)N)C(=O)N1CCC[C@H]1C(=O)N1C[C@H](O)C[C@H]1C(=O)NCC(=O)N[C@@H](Cc1cccs1)C(=O)N[C@@H](CO)C(=O)N1Cc2ccccc2C[C@@H]1C(=O)N1[C@H](C(=O)N[C@@H](CCCN=C(N)N)C(=O)O)C[C@@H]2CCCC[C@@H]21	inactive	–
O=C(O[C@H]1C[N+]2(CCCOc3ccccc3)CCC1CC2)C(O)(c1cccs1)c1cccs1	inactive	–
COC(=O)N(C)Cc1cccc(N2CCN(C(c3ccccc3)c3ccccc3)CC2)c1	inactive	–
CC(C)C(=O)SCCCCCCC(=O)Nc1nc(-c2ccccc2)cs1	inactive	–
COc1ccc(C[C@H](NC(=O)[C@H](C)NC(=O)CN2CCOCC2)C(=O)N[C@@H](Cc2ccccc2)C(=O)[C@@]2(C)CO2)cc1	inactive	–
O=C1[C@@H]2[C@H]3CC[C@H](C3)[C@@H]2C(=O)N1C[C@@H]1CCCC[C@H]1CN1CCN(c2nsc3ccccc23)CC1	inactive	–
CS(=O)(=O)n1cc2c(n1)CN([C@H]1CO[C@H](c3cc(F)ccc3F)[C@@H](N)C1)C2	inactive	–
CCC(=O)O[C@]1(C(=O)COC(C)=O)CC[C@H]2[C@@H]3CCC4=CC(=O)CC[C@]4(C)[C@H]3[C@@H](O)C[C@@]21C	inactive	–
CCCCCCCCCCCCCCCCCCCCCCCCCCCCO	–	inactive [at 0.4 µM]
CN1CC(O)c2cc(N=NC(=N)N)c(O)cc21 (stereo not given)	inactive	–
O=C(O)[C@@H]1C(=CCO)O[C@@H]2CC(=O)N12	inactive	–
CN1N=C2CCN(C(=O)[C@H](COCc3ccccc3)NC(=O)C(C)(C)N)C[C@]2(Cc2ccccc2)C1=O	inactive	–
COc1ccccc1Nc1nc(-c2sc(NC(C)=O)nc2C)cs1	20.2 µM (active)	–
O=C(O)c1ccnc2cc(C(OCCCN3CCCCC3)c3ccccc3Cl)[nH]c12 (stereo not given)	inactive	–
O=S(=O)(Nc1cccc(-c2ccc(N3CCOCC3)nn2)c1)c1cc(C(F)(F)F)ccc1Cl	inactive	–
CC1(COc2ccc(N3CCC(Oc4ccc(OC(F)(F)F)cc4)CC3)cc2)Cn2cc([N+](=O)[O-])nc2O1 (stereo not given)	inactive	–
CCCCCCCCCCCCCCCC(=O)OC1CCCn2c1nc(C)c(CCN1CCC(c3noc4cc(F)ccc34)CC1)c2=O (stereo not given)	inactive	–
OCc1cc(C(O)CNCCCCCCOCCOCc2c(Cl)cccc2Cl)ccc1O (stereo not given)	inactive	–
C[N+]1(C)C2CC[C@H]1CC(OC(=O)C(O)c1ccccc1)C2 (stereo not given in full)	inactive	–
COc1ccc(CC(C)(C)NC[C@H](O)c2cc(O)cc3c2OCC(=O)N3)cc1	inactive	–
CCC(=O)NC[C@@H]1C[C@H]1c1cccc2c1CCO2	inactive	–
